This passage reports growth results from PubChem BioAssay (NCI).

This is part of a sample that, as a whole, favours compounds with a hit. Of some 83,000 tested, about 20% had one in any assay.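 Cell lines were cultured in 96-well plates, exposed to a single compound concentration, and assessed for percent growth 48 hours later.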 Unmarked numbers belong to inactive results. Activity calls are given as the source filed them. How the source made its calls: active means growth percent below 10; inactive means the rest.

The first test has as its system MALME-3M melanoma. Nature of the test: NCI-60 one-dose screen, 48 h (100 = growth as untreated, 0 = no growth, -100 = all killed). The following applies: 10 µM unless noted.
On to `CC1=C(C)C(=O)C(Nc2ccc3c(c2)OCCO3)=C(Br)C1=O`, for which the growth was 122%.

Take `CCN(CC)c1ccc(/C=N/NC(=O)c2ccc(S(N)(=O)=O)cc2)c(O)c1`: the growth was -1.7% (active).

Regarding `Cc1ccc(S(=O)(=O)NCCCNc2nc(Nc3ccc(N4CCN(C)CC4)cc3)nc3ccsc23)cc1`, the growth is -87.9% (active).

`CN1CCN(Cc2ccc(NC(=O)c3cncc(C#Cc4cnc5ccc(NCCO)nn45)c3)cc2C(F)(F)F)CC1`: the growth is -69.7% (active).

For the compound `COC(=O)c1cccc(NC2=C(Cl)C(=O)c3nc(C)ccc3C2=O)c1`, the growth is 87.5%.

`O=C1Nc2cc(Cl)ccc2/C1=C\c1ccc(OCc2ccccc2)cc1`: the growth was 115%.

Take `Cc1ccc(-c2csc(N/N=C/c3cccs3)n2)cc1`: the growth was 88.8%.

Take `O=[N+]([O-])c1ccc(NC(=S)NNC(=S)Nc2ccc(Br)cc2)cc1`: the growth was 89.4%.

The next test relates to MDA-MB-231 breast. The test is described as above. The following applies: 10 µM unless noted.
On to `NC(=O)n1c(=O)n(-c2cccc(C(F)(F)F)c2)c(=O)c2cc(-c3ccc(F)cc3F)ccc21`, for which the growth was -24% (active).

With `O=C1CSC(c2cn(-c3ccccc3)nc2-c2ccc(Cl)cc2)N1c1ccccc1` (stereo unspecified), the growth is 107%.

As for `COc1ccc(/C=N/NC(=O)CSc2nc(-c3cnccn3)cc(-c3cccs3)c2C#N)cc1`, the growth is 70.5%.

On to `C#Cc1cc(OC)c(C(=O)Nc2ccc(F)cc2C(=O)Nc2cccc(S(=O)(=O)C(F)(F)F)c2)cn1`, for which the growth was -24.4% (active).

`CN1c2ccccc2Sc2cc(/C=N/Nc3ccnc4cc(Cl)ccc34)ccc21`: the growth is 98.5%.

On to `O=C(/C=C/c1cccc(F)c1)c1cccc(OCCCOc2cccc(C(=O)/C=C/c3cccc(F)c3)c2)c1`, for which the growth was 81%.

`CN1CCN(Cc2ccc(NC(=O)c3cncc(C#Cc4cnc(N)nc4)c3)cc2C(F)(F)F)CC1`: the growth was -7.34% (active).

In the case of `O=C(CSc1nc2ccccc2c(=O)n1-c1ccc(Cl)c(Cl)c1)Nc1ccc(S(=O)(=O)Nc2ccc(Cl)nn2)cc1`, the growth is 90.8%.

In the case of `Cc1[nH]c(C(=O)Nc2ccc(C(N)=O)cc2N2CCOC(C)C2)c(Cl)c1Cl` (stereo unspecified), the growth is 95.7%.

`N#Cc1nc(-c2ccccc2)oc1N1CCC(C2(C(F)(F)F)N=N2)CC1`: the growth is 93.8%.

Take `C/C(=C(\c1ccc(O)cc1)c1ccc(OCCN2CCCCCC2)cc1)c1ccc(Cl)cc1`: the growth was -85% (active).

Turning to `COc1ccc(C(=O)c2c(N)c(C#N)cn2-c2ccc(Cl)cc2Cl)cc1`, the growth is 90.8%.

As for `C#C[C@]1(O)CC[C@H]2[C@@H]3CC=C4c5sc(Nc6cccc(F)c6)nc5CC[C@]4(C)[C@H]3CC[C@@]21C`, the growth was 30.6%.

On to `C[C@@H]1OCC2(CCN(c3cnc(C(=O)Nc4cc(F)cc5cccnc45)cn3)CC2)[C@@H]1N`, for which the growth is 38.9%.

For the compound `Cn1c(SCC(=O)c2ccc(F)cc2)nc2ccccc2c1=O`, the growth was 91.7%.

Take `O=C(CCCCCC/C=C\c1csc(Br)n1)NO`: the growth is 98.4%.

Consider `COc1ccc(-c2cc(-c3ccc(N4CCOCC4)cc3)n3c(n2)nc2ccccc23)cc1OC`, for which the growth is 70.9%.

Turning to `CN(C)c1cccc2c(S(=O)(=O)Nc3cccc(-c4csc(NC(=O)CCCCCN5CCN(CCO)CC5)n4)c3)cccc12`, the growth was 84.1%.

Consider `O=c1nc(Nc2ccc([N+](=O)[O-])cc2O)sc2ccccc12`, for which the growth was 51.8%.

Turning to `CCc1cc(OC(=O)N2CCC(N3CCCCC3)CC2)ccc1Nc1cc(-c2ccc(-n3cccn3)cc2)[nH]n1`, the growth is 59.5%.

For `COc1ccc(-c2c(C(N)=O)c(N)n(Cc3nc4ccccc4[nH]3)c(=O)c2C#N)c(OC)c1`, the growth was 92.1%.

With `CCOC(=O)Nc1ccc2c(ccn2C(=O)c2cccc(F)c2)c1`, the growth was 52.8%.

For the compound `CN(C)CCCOc1ccc(C(=C(c2ccccc2)C2CCCC2)c2ccc(OCCCN(C)C)cc2)cc1`, the growth was -86.4% (active).

Take `CN1CCC[C@]2(C)[C@H]3CC[C@@H]4[C@@H]5[C@H]6OC[C@@]5(CCC6(C)C)CC[C@@]4(C)[C@]3(C)CC[C@H]2C1(C)C`: the growth is 67.3%.

As for `CNC(=O)c1cc(-c2ccc(NC(=S)Nc3cccc(C(F)(F)F)c3)cc2)nc2cccnc12`, the growth is 96.5%.

Consider `CC1(C)C=Cc2cc(/C(N)=N/C(N)=N/c3nc4ccccc4s3)ccc2O1`, for which the growth was 77.5%.

Regarding `C#Cc1cc(C(=O)Nc2ccc(CNCCN3CCOCC3)c(C(F)(F)F)c2)ccc1C`, the growth was 90.3%.

As to `CC(C)(O)c1cncc(-c2ccc3ncc(C#N)c(N4CCc5cc(F)c(Cl)cc54)c3c2)c1`, the growth is 20.4%.
